Experimental data as given in PubChem BioAssay (NCATS).
Inconclusive results are not listed. Unless noted, calls follow the shape of the dose curve; as a rule, active = well fitted curve in either direction with a large enough effect (not every such curve was filed as active); inconclusive = small, poorly fitted or top-dose-only effect, or another doubt; inactive = flat fitted curve, though single readings scatter.

Tests used:
[1] = AP1 Signaling Pathway (AID 357); settings: ME-180 AP-1-bla reporter, EGF-induced, beta-lactamase ratio, 5 h; at 17.2 µM (top of the series) unless noted;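 also: ME-180 reporter cells stimulated with EGF at its EC50 level; % is scaled to controls: 0 for no effect and ±100 for the full control effect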
Procedure, shortened: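 AP-1-bla ME-180 cells, Opti-MEM + 0.5% dialyzed FBS, plated overnight 37 °C. Cpd titration + EC50 EGF, 5 h 37 °C. CCF4 2.5 h RT; ex 405, em 460/530 ratio → %activity, AC50.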

[2] = NFAT Signaling Pathway (AID 444); settings: Jurkat NFAT-bla M1, carbachol, beta-lactamase ratio, 5 h; at 17.2 µM (top of the series) unless noted;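 also: carbachol stimulus at about its EC50 of 1 µM final; % is scaled to controls: 0 for no effect and ±100 for the full control effect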
Procedure, shortened: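 Jurkat cells carrying an NFAT-driven β-lactamase reporter and co-transfected muscarinic M1 receptor were treated with compound plus carbachol (1 uM final, an EC50 level) for 5 h at 37 °C. CCF4 loading followed for 1 h at RT; 460/530 nm ratio gave %activity.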

[3] = Stat Signaling Pathway (AID 446); settings: ME-180 SIE beta-lactamase reporter, IL-6 stimulated, 5 h; at 17.2 µM (top of the series) unless noted;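 also: ME-180 cervical cancer cells given 40 pM IL-6 alongside compound; SIE-controlled beta-lactamase reporter measured as 460/530 nm FRET emission ratio; % is scaled to controls: 0 for no effect and ±100 for the full control effect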
Procedure, shortened: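 ME-180 SIE-bla cells; overnight plating; cpd + IL-6 40 pM, 5 h, 37 C; LiveBLAzer 2.5 h RT; 460/530 nm emission ratio. Normalized to 300 pM IL-6 and 125 nM JAK inhibitor controls.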

[4] = target: Glucocorticoid receptor (Homo sapiens) (UniProt P04150); test: GR-GFP Redistribution (AID 450;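 active = compounds whose dose series gives a full or clear partial fitted curve of increased nuclear translocation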; also: potency is read from the fitted curve at half-maximal effect)
Glucocorticoid receptor (Homo sapiens), sequence (P04150 whole entry, looked up): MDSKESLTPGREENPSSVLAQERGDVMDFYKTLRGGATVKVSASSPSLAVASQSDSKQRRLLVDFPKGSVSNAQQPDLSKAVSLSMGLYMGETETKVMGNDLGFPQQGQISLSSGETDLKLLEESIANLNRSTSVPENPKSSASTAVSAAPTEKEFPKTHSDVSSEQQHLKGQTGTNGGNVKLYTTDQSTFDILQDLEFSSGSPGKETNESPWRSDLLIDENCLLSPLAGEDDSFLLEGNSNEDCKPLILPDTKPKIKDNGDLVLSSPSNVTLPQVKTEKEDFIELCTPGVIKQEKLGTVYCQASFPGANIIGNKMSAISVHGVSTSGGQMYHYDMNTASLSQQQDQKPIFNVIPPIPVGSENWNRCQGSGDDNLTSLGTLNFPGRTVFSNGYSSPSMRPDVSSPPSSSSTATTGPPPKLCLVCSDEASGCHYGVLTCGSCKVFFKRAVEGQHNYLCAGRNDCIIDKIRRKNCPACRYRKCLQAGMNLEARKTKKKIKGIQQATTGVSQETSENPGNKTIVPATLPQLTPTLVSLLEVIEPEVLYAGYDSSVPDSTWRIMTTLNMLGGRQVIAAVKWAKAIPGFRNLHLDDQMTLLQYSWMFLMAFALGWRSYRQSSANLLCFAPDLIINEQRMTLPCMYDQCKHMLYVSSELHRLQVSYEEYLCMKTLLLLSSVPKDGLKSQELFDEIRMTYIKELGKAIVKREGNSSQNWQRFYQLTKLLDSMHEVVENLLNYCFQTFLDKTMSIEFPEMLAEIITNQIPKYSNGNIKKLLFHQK

Cc1cc(/C=N/n2cnnc2)c(C)n1-c1ccc2c(c1)OCO2
inactive: activity change, negative = inhibition [1] 9.26% | activity change, negative = inhibition [2] -13% | activity, negative = inhibition [3] -0.639% | Potency [4] > 20.6 µM

Cc1ccc(-n2[nH]c(C)c(C=Nc3cc(C)ccn3)c2=O)cc1
inactive: activity change, negative = inhibition [1] 2.52% | activity change, negative = inhibition [2] -2.28% | activity, negative = inhibition [3] 4.82% | Potency [4] > 20.6 µM

CN(C)c1nc2n(c(=S)n1)CCS2
inactive: activity change, negative = inhibition [1] 11.5% | activity change, negative = inhibition [2] 3.88% | activity, negative = inhibition [3] -7.31% | Potency [4] > 20.6 µM

CN(C)c1nc2n(c(=O)n1)C(C#N)CS2 (centres undefined)
inactive: activity change, negative = inhibition [1] -5.05% | activity change, negative = inhibition [2] 3.5% | activity, negative = inhibition [3] 5.84% | Potency [4] > 20.6 µM

Cn1c(=O)n(Cc2ccccc2)c(=O)c2c1nc(NCC1CCCO1)n2Cc1ccccc1 (centres undefined)
inactive: activity change, negative = inhibition [1] -28.9% | activity change, negative = inhibition [2] -16.1% | activity, negative = inhibition [3] -15.3% | Potency [4] > 20.6 µM

Clc1ccc(-n2ncc3c(NCc4ccco4)ncnc32)cc1
inactive: activity change, negative = inhibition [1] -19.6% | activity change, negative = inhibition [2] 1.57% | activity, negative = inhibition [3] -20.9% | Potency [4] > 20.6 µM

N#Cc1nc(-c2cccs2)oc1NCCN1CCOCC1
inactive: activity change, negative = inhibition [1] -3.9% | activity change, negative = inhibition [2] -7.03% | activity, negative = inhibition [3] 5.17% | Potency [4] > 20.6 µM

CC1CN(C2CCN(S(=O)(=O)c3ccccc3)CC2)CC(C)O1 (centres undefined)
inactive: activity change, negative = inhibition [1] 2.07% | activity change, negative = inhibition [2] -20.4% | activity, negative = inhibition [3] 2.46% | Potency [4] > 20.6 µM

O=C(NC1CCS(=O)(=O)C1)c1c(NC(=O)C2COc3ccccc3O2)sc2c1CCCC2 (centres undefined)
inactive: activity change, negative = inhibition [1] -20.8% | activity change, negative = inhibition [2] -18.5% | activity, negative = inhibition [3] -9.79% | Potency [4] > 20.6 µM

O=C(COc1ccc(F)cc1)OCCN1CCOCC1
inactive: activity change, negative = inhibition [1] -4.17% | activity change, negative = inhibition [2] -0.67% | activity, negative = inhibition [3] 11.3% | Potency [4] > 20.6 µM

C=CCOC(=O)C1=C(C)NC(SCC(=O)N(CC)CC)=C(C#N)C1c1ccco1 (centres undefined)
inactive: activity change, negative = inhibition [1] -27.3% | activity change, negative = inhibition [2] 6.04% | activity, negative = inhibition [3] -6.01% | Potency [4] > 20.6 µM

COc1cc(C2NC(=O)NC(C)=C2C(=O)Nc2cccc(C)c2C)cc(OC)c1OC (centres undefined)
inactive: activity change, negative = inhibition [1] 2.82% | activity change, negative = inhibition [2] 10.2% | activity, negative = inhibition [3] -2.31% | Potency [4] > 20.6 µM

CC(=O)c1cc2c(=O)c3ccccc3oc2nc1C
inactive: activity change, negative = inhibition [1] -1.73% | activity change, negative = inhibition [2] -16.9% | activity, negative = inhibition [3] 7.33% | Potency [4] > 20.6 µM

CCN(CC)CCCN1C(=O)C(=O)/C(=C(/O)c2ccc(C)cc2)C1c1ccccn1 (centres undefined)
inactive: activity change, negative = inhibition [1] 3.29% | activity change, negative = inhibition [2] 10.1% | activity, negative = inhibition [3] 4.05% | Potency [4] > 20.6 µM

Cc1oc2nc(SCCCC(=O)NCCCO)nc(N)c2c1C
inactive: activity change, negative = inhibition [1] -11.8% | activity change, negative = inhibition [2] 15.2% | activity, negative = inhibition [3] 4.84% | Potency [4] > 20.6 µM

CCOC(=O)CC1=NC(=O)CS1
inactive: activity change, negative = inhibition [1] 2.69% | activity change, negative = inhibition [2] 0.359% | activity, negative = inhibition [3] 4.4% | Potency [4] > 20.6 µM

CCOC(=O)c1cnc(SC2CC(=O)N(c3cccc(OC)c3)C2=O)nc1N (centres undefined)
inactive: activity change, negative = inhibition [1] -16% | activity change, negative = inhibition [2] -6.66% | activity, negative = inhibition [3] -12.1% | Potency [4] > 20.6 µM

c1ccc(-n2ncc3c(N4CCCC4)ncnc32)cc1
inactive: activity change, negative = inhibition [1] -17.5% | activity change, negative = inhibition [2] 14.9% | activity, negative = inhibition [3] -6.73% | Potency [4] > 20.6 µM

CCCCC(CCC(=O)Nc1ccc(C(=O)OC)cc1)C(=O)O (centres undefined)
inactive: activity change, negative = inhibition [1] 9.55% | activity change, negative = inhibition [2] 7.48% | activity, negative = inhibition [3] 8.56% | Potency [4] > 20.6 µM

Cc1nc(NCc2ccccc2)c(C(N)=O)c2c1COC(C)(C)C2
inactive: activity change, negative = inhibition [1] 1.8% | activity change, negative = inhibition [2] 9.09% | activity, negative = inhibition [3] 6.9% | Potency [4] > 20.6 µM

C=CCOc1ccc(/C(O)=C2/C(=O)C(=O)N(CCCN3CCOCC3)C2c2ccccc2)cc1 (centres undefined)
inactive: activity change, negative = inhibition [1] -4.92% | activity change, negative = inhibition [2] 12.9% | activity, negative = inhibition [3] -5.01% | Potency [4] > 20.6 µM

O/N=C/c1ccc(OCC(O)COc2ccc(/C=N/O)cc2)cc1
inactive: activity change, negative = inhibition [1] -15.3% | activity change, negative = inhibition [2] -1.17% | activity, negative = inhibition [3] 4.46% | Potency [4] > 20.6 µM

O=C(Nc1ccccc1)c1cc(N2CCOCC2)nc2ccccc12
inactive: activity change, negative = inhibition [1] 2.4% | activity change, negative = inhibition [2] 13.1% | activity, negative = inhibition [3] 1.13% | Potency [4] > 20.6 µM

Cc1cc(=O)oc(C)c1C(=O)Nc1ccc2nsnc2c1
inactive: activity change, negative = inhibition [1] 6.72% | activity change, negative = inhibition [2] -6.31% | activity, negative = inhibition [3] 8.13% | Potency [4] > 20.6 µM

COC(=O)c1ccc(N2C(=O)CC(N3CCN(C(=O)c4ccco4)CC3)C2=O)cc1 (centres undefined)
inactive: activity change, negative = inhibition [1] 3.9% | activity change, negative = inhibition [2] -1.87% | activity, negative = inhibition [3] 0.889% | Potency [4] > 20.6 µM

Cc1[nH]c2ccc(F)cc2c(=O)c1SC(F)(F)C(F)C(F)(F)F (centres undefined)
inactive: activity change, negative = inhibition [1] -31.7% | activity change, negative = inhibition [2] 10.1% | activity, negative = inhibition [3] -1.13% | Potency [4] > 20.6 µM

Cc1cc(C)nc(N(C#N)CN2C(=O)c3ccccc3C2=O)n1
inactive: activity change, negative = inhibition [1] 2.24% | activity change, negative = inhibition [2] -1.49% | activity, negative = inhibition [3] 0.344% | Potency [4] > 20.6 µM

CCOC(=O)C1CCN(c2ncnc3c2cnn3-c2ccc(Cl)cc2)CC1
inactive: activity change, negative = inhibition [1] 0.357% | activity change, negative = inhibition [2] -16.1% | activity, negative = inhibition [3] 4.03% | Potency [4] > 20.6 µM

COC(=O)c1ccccc1NC(=O)C1COc2ccccc2O1 (centres undefined)
inactive: activity change, negative = inhibition [1] -7.17% | activity change, negative = inhibition [2] -19.3% | activity, negative = inhibition [3] 2.58% | Potency [4] > 20.6 µM

Cc1occc(=O)c1OC(=O)Nc1ccccc1
inactive: activity change, negative = inhibition [1] 9.9% | activity change, negative = inhibition [2] 1.25% | activity, negative = inhibition [3] 7.55% | Potency [4] > 20.6 µM

COc1cc(C2C(C#N)=C(N)Oc3cc(C)n(CCN4CCOCC4)c(=O)c32)cc(OC)c1OC (centres undefined)
inactive: activity change, negative = inhibition [1] 10.6% | activity change, negative = inhibition [2] 6.98% | activity, negative = inhibition [3] -2.02% | Potency [4] > 20.6 µM

COC(=O)CC1=NC(=O)CS1
inactive: activity change, negative = inhibition [1] 17.8% | activity change, negative = inhibition [2] -3.72% | activity, negative = inhibition [3] 12.3% | Potency [4] > 20.6 µM

CCOC(=O)C1Cc2c([nH]c3ccccc23)C(C)N1 (centres undefined)
inactive: activity change, negative = inhibition [1] -10.7% | activity change, negative = inhibition [2] 2.1% | activity, negative = inhibition [3] -9.52% | Potency [4] > 20.6 µM

Cc1ccc(-n2ncc3c(N4CCCC4)ncnc32)c(C)c1
inactive: activity change, negative = inhibition [1] -15% | activity change, negative = inhibition [2] 22.5% | activity, negative = inhibition [3] -1.13% | Potency [4] > 20.6 µM

C/C(=C\C(=O)O)CC(=O)O
inactive: activity change, negative = inhibition [1] -2.96% | activity change, negative = inhibition [2] -2% | activity, negative = inhibition [3] 7.83% | Potency [4] > 20.6 µM

Cc1nc2c(=O)n(C)c(=O)[nH]c2n1Cc1ccccc1
inactive: activity change, negative = inhibition [1] 10.3% | activity change, negative = inhibition [2] 14.6% | activity, negative = inhibition [3] -0.854% | Potency [4] > 20.6 µM
